55 compounds from publication PMC4336329 (PLoS ONE, 2015) can be followed below.

Structures are written as SMILES. In all, about 310,000 compounds went through this assay and about 14,000 (4.5%) showed an effect of 50% or more. The effect is printed as a negative number. This is one part of a sample in which strong results are shown more often than they occur.
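Note: peak tail current of the secondary pulse compared with the same well before compound.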

Sequence of human ether-à-go-go-related gene (hERG) potassium channel (Q12809 whole entry, looked up): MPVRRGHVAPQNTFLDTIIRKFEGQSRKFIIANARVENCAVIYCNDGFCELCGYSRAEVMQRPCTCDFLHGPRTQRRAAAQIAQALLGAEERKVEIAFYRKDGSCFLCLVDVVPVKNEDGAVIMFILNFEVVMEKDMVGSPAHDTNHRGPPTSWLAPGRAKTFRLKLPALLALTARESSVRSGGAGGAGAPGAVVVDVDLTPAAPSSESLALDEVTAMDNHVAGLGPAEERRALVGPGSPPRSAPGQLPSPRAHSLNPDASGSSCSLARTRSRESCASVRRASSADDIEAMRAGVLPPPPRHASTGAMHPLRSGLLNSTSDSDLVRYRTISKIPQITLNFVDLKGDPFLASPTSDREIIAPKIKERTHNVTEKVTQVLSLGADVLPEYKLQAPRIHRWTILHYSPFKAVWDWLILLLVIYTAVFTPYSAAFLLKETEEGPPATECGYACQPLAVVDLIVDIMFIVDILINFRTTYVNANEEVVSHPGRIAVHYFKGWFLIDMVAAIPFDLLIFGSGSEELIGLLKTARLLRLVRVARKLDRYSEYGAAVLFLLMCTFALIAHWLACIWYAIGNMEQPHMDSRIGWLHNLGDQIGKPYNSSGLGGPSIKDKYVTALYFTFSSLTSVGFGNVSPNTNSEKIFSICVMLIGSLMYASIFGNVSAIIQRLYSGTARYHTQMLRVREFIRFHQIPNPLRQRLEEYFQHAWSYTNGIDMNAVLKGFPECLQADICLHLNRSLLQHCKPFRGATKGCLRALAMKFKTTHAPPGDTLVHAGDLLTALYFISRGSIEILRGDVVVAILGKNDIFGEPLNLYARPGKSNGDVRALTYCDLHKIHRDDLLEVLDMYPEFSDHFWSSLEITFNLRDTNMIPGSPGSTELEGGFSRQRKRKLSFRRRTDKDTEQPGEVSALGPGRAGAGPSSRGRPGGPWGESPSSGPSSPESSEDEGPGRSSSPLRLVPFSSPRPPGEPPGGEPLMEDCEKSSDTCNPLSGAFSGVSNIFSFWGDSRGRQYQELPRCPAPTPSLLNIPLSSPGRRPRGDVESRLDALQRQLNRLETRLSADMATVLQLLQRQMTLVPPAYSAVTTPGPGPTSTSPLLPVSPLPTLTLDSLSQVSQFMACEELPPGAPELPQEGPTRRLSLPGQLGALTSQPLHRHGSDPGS

This assay addresses human ether-à-go-go-related gene (hERG) potassium channel (human, UniProt Q12809). Kind of assay: primary screen, population patch clamp on CHO cells stably expressing hERG; higher = less effect of the substance.
In the case of `CCN1C(=O)[C@H]2[C@@H](c3ccc(C)cc3)N3C(=O)N(c4ccccc4)C(=O)[C@@]3(CC)[C@H]2C1=O`, the “hERG current change (%, negative = inhibition) at 10uM” value turned out to be 3.81%.
As for `CCC(C)N(C(=O)C(F)(F)F)C(C(=O)NC1CCCCC1)c1ccncc1` (stereo not shown), the figure is 7.62%.
With `COc1ccc2c(c1OC)CN1CCc3cc4c(cc3[C@H]1C2)OCO4`, the “hERG current change (%, negative = inhibition) at 10uM” value is given as -1.81%.
Then `COc1ccc(-c2csc(NC(=O)c3cc(=O)c4ccccc4o3)n2)cc1OC`, with 4.58%; and `CCc1nc2cc(Cl)c(Cl)cc2[nH]1`, with 2.59%.
Then `COc1ccc(CN2C3CCCC2CC(NC(=O)Nc2ccccc2C)C3)cc1` (stereo not shown), with -59%; and `O=C1c2ccccc2C(=O)N1CCCn1c(=O)oc2ccccc21`, with 11.4%.
Then `Cc1csc2ncnc(NC3CCN(Cc4ccccc4)CC3)c12`, with -65.5%.
For the compound `COC(=O)CSc1[nH]c(=O)cc(C)c1C#N`, the “hERG current change (%, negative = inhibition) at 10uM” value is 19.9%.
For `O=C(/C=C/c1cccc([N+](=O)[O-])c1)c1ccc2c(c1)OCCO2`, the “hERG current change (%, negative = inhibition) at 10uM” value is 3.36%.
As for `O=C(NC(=S)NNS(=O)(=O)c1ccc(Cl)cc1)c1cccnc1`, the figure is 18.6%.
For the compound `O=C(Cc1ncc(C(F)(F)F)cc1Cl)N1CCN(c2ccc(F)cc2)CC1`, the “hERG current change (%, negative = inhibition) at 10uM” value was found to be -41.3%.
Then `Cc1nc2sc(C(c3cccs3)N3CCN(Cc4ccccc4)CC3)c(O)n2n1` (stereo not shown), with -81.2%; and `CN(C)c1ccc(/C=C(\NC(=O)c2ccccc2)C(=O)NCc2ccncc2)cc1`, with -12.8%; and `CC1CCCN(CCCNC(=O)c2cc3c(s2)-c2ccccc2OC3)C1` (stereo not shown), with -76.4%.
As for `CC1(C)CC2CC(C)(CN2C(=S)NC(=O)c2ccccc2Cl)C1` (stereo not shown), the figure is 3.14%; as for `COc1cc(OC)cc(C(=O)Nc2ccc3nc4n(c(=O)c3c2)CCCCC4)c1`, -48.7%; as for `CO/N=C/C=C1/N(C)c2ccccc2C1(C)C`, 19.8%.
As to `CN(C)S(=O)(=O)N1CCN(CC(=O)Nc2cc(Cl)ccc2Cl)CC1`, the “hERG current change (%, negative = inhibition) at 10uM” value is reported as -50.8%.
As for `CCS(=O)(=O)Nc1ccc(C2=NN(C(=O)c3ccccc3)C(c3cccs3)C2)cc1` (stereo not shown), the figure is 4.84%; as for `CCOc1ccc(N2C(=O)CC(NC3CCN(C(=O)c4cccs4)CC3)C2=O)cc1` (stereo not shown), -24.7%.
Regarding `Cc1c(N2C(=O)/C(=C\C3CC=CCC3)SC2=S)c(=O)n(-c2ccccc2)n1C` (stereo not shown), the “hERG current change (%, negative = inhibition) at 10uM” value is -6.68%.
On to `Cc1nc2ccc(P(=O)(O)O)cc2s1`, for which the “hERG current change (%, negative = inhibition) at 10uM” value was 16.2%.
As for `CCn1c(N2CCN(C(=O)c3ccco3)CC2)nc2ccccc21`, the figure is -50.7%; as for `COc1cc(C(=S)N2CCCC2)ccc1O`, 18.6%.
Consider `Cc1nnc2ccc(-c3ccc(NC(=O)c4ccc(Cl)nc4)cc3)nn12`, for which the “hERG current change (%, negative = inhibition) at 10uM” value is -15%.
As for `CC(C)N(CC#CC(O)(c1ccccc1)c1ccccc1)C(C)C`, the figure is -70.4%; as for `Clc1ccc(Nc2c3c(nc4ncnn24)CCC3)cc1`, 8.29%; as for `O=[N+]([O-])c1cccc(C2N3CCCN23)c1` (stereo not shown), 12.3%.
Turning to `CCOc1ccc(NC(=O)COc2ccc3c(c2)CCC3)cc1OC`, the “hERG current change (%, negative = inhibition) at 10uM” value was 3.04%.
In the case of `COc1cc(C(=O)Nc2ccc3nc4n(c(=O)c3c2)CCCCC4)cc(OC)c1OC`, the “hERG current change (%, negative = inhibition) at 10uM” value was -67.7%.
As to `Cc1cc(-c2nn3c(C)nnc3s2)ccc1NC(=O)C(C)(C)C`, the “hERG current change (%, negative = inhibition) at 10uM” value was found to be 10.7%.
As for `Br.COc1ccccc1OCC(=O)NN1Cc2ccccc2C1=N`, the figure is 1.99%.
Regarding `Cc1ccn2cc(-c3cccc(NC(=O)c4ccccc4)c3)nc2c1`, the “hERG current change (%, negative = inhibition) at 10uM” value is -19.6%.
As for `Cl.O=C(CN1CCN(Cc2ccccc2)CC1)Nc1ccc2c(c1)CCC2`, the figure is -47.6%; as for `CC(=O)N1CCN(c2nc(CC(C)C)c3c(c2C#N)CCC3)CC1`, -9.82%; as for `O=C(O)C(=O)O.OC(COCc1ccco1)CN1CCN(c2ccccc2)CC1` (stereo not shown), -24.8%.
As for `CCN1C(=O)[C@H]2[C@@H](c3ccc(SC4CCCCC4)c(OC)c3)N3CCCC[C@@]3(C(=O)OC)[C@H]2C1=O.O=C(O)C(F)(F)F`, the figure is 13%; as for `O=C(Nc1cccc(Cl)c1)Nc1nnc(-c2ccccc2)o1`, 3.18%.
Consider `CCC(C)C(NC(=O)C1CCC(C)CC1)C(=O)NC(C(=O)OC)C(C)C` (stereo not shown), for which the “hERG current change (%, negative = inhibition) at 10uM” value is reported as -0.903%.
As for `CC1CN(C(c2cccs2)c2sc3ncnn3c2O)CC(C)O1` (stereo not shown), the figure is 19.5%; as for `COc1ccc(-c2ccc(=O)n(Cc3cccc([N+](=O)[O-])c3)n2)cc1`, -21.2%.
Then `CCOC(=O)c1c(N)c2cc([N+](=O)[O-])ccc2n1C`, with 18.1%.
As for `COc1cc(CCCN2C(=S)NC[C@@H]2CC2CCCCC2)cc(OC)c1OC`, the figure is -1.89%; as for `CCOC(=O)N1CCN(Cc2nc3cc(NC(=O)c4ccco4)ccc3n2C)CC1`, -26.5%.
Take `Cc1nc2nc(-c3ccc(F)cc3)cn2nc1C`: the “hERG current change (%, negative = inhibition) at 10uM” value was 7.58%.
As for `COc1ccc(C(=O)NCC(=O)OCC(=O)c2ccc(Cl)cc2)cc1OC`, the figure is -58.6%; as for `CCOC(=O)C1CCN(c2nc3ccccc3nc2C(C#N)C(=O)OC(C)COC)CC1` (stereo not shown), -13.9%.
Then `CCCC(=O)Nc1sc2c(c1C#N)CCCC2`, with 4.29%; and `Cc1cc(C)c2cc(CN(CCCN(C)C)C(=S)NCc3ccccc3)c(=O)[nH]c2c1`, with -45.4%.
As for `CC1(C)CC(=O)C(C=NCCN2CCN(C3CC(=O)N(c4ccc(Cl)c(Cl)c4)C3=O)CC2)=C(O)C1` (stereo not shown), the figure is -50.2%; as for `CC(C)(C)c1ccc(C(=O)N2CCC(C(=O)NCC3CCCO3)CC2)cc1` (stereo not shown), -23.6%.
With `FC(F)(F)c1ccccc1CN1CCC(Cc2ccccc2)CC1`, the “hERG current change (%, negative = inhibition) at 10uM” value is given as 12%.
As for `O=C(NCCc1ccccc1F)/C(=C/c1cccnc1)NC(=O)c1ccccc1`, the “hERG current change (%, negative = inhibition) at 10uM” value is recorded as -52.2%.
Regarding `Cc1cc2oc(C(=O)NC3CCS(=O)(=O)C3)c(C)c2cc1C` (stereo not shown), the “hERG current change (%, negative = inhibition) at 10uM” value is recorded as 2.69%.
